PubChem BioAssay (NCATS)
Inconclusive results are not listed. The source made the active and inactive calls. Calls come from the whole dose curve; as a rule, active = well fitted curve in the direction sought with a large enough effect; inconclusive = small, poorly fitted or top-dose-only effect, or another doubt; inactive = no such curve, though single readings can be large; an effect the other way counts as inactive or inconclusive.

Tests used:
[1] = SW1088 Cancer Cell Toxicity qHTS against the NCATS CANVASS Library (AID 1347350); details: SW1088 viability, CellTiter-Glo luminescence, 72 h; series mostly up to 38.3 µM; note: nearly all actives have a fitted effect of over 75% in size; note: potency is the fitted concentration of half-maximal effect
Method in brief: (§1)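 Bortezomib titration and single-dose wells served as plate controls. Test compounds, 11 points, acted on 1000 cells/well for 72 h at 37 degrees C; CellTiter-Glo luminescence quantified remaining viable cells.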

[2] = U-118MG Cancer Cell Toxicity qHTS against the NCATS CANVASS Library (AID 1347351); details: U-118MG viability, CellTiter-Glo luminescence, 72 h; series mostly up to 38.3 µM; note: potency is the fitted concentration of half-maximal effect
Method in brief: as §1

[3] = A2780 Cisplatin Sensitive Ovarian Cancer Cell Toxicity qHTS against the NCATS CANVASS Library (AID 1347353); details: A2780 ovarian cancer viability, ATPLite luminescence, 72 h; series mostly up to 46.1 µM; note: nearly all actives have a fitted effect of over 60% in size; note: potency is the fitted concentration of half-maximal effect
Method in brief: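 750 cells/well, 4 h settle; 11-pt cpd titration; 72 h, 37 °C, 5% CO2; ATPLite 10 min RT; luminescence read.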

[4] = HEK-293 Cancer Cell Toxicity qHTS against the NCATS CANVASS Library (AID 1347355); details: HEK-293 viability, CellTiter-Glo luminescence, 72 h; series mostly up to 46.1 µM; note: nearly all actives have a fitted effect of over 65% in size; note: potency is the fitted concentration of half-maximal effect
Method in brief: (§2)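 1000 cells/well, 4 h pre-incubation 37 °C/5% CO2; 11-pnt titration; 72 h; CellTiter-Glo 15 min RT, luminescence.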

[5] = test system: NAD(P)H diaphorase (Clostridium kluyveri); test: Diaphorse counterscreen qHTS: Assay Interference Panel against the NCATS CANVASS Library (AID 1347362); details: Diaphorase enzyme, resazurin to resorufin fluorescence; series mostly up to 57.5 µM
Method in brief: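 Clostridium kluyveri diaphorase in PBS + 0.01% Tween-20 preincubated 15 min with compounds. Resazurin and NADH then added for 5 min at room temperature in the dark; resorufin fluorescence read (ex 525, em 598).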

[6] = SDT Cancer Cell Toxicity qHTS against the NCATS CANVASS Library (AID 1347365); details: SDT dog glioma viability, ATP luminescence, 72 h; series mostly up to 46.1 µM; note: nearly all actives have a fitted effect of over 60% in size; note: potency is the fitted concentration of half-maximal effect
Method in brief: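 Luminescent ATP read-out (CellTiterGlo) after 72 hr compound exposure of dog glioma SDT cells, 500 per well. Eleven-point titrations; bortezomib titration run alongside as control.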

[7] = G06 Cancer Cell Toxicity qHTS against the NCATS CANVASS Library (AID 1347368); details: G06 dog glioma cells, viability ATP luminescence, 72 h; series mostly up to 46.1 µM; note: nearly all actives have a fitted effect of over 60% in size; note: potency is the fitted concentration of half-maximal effect
Method in brief: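 ATP luminescence (CellTiterGlo) readout of cytotoxicity. Canine G06 glioma cells, 500/well, 72 hr incubation at 37C with compounds; bortezomib titration served as control.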

[8] = qHTS for Hypoxia signaling pathway (HIF-1) antagonists against the NCATS CANVASS Library (AID 1347374); details: HRE-bla ME-180 cells, HIF-1 beta-lactamase reporter, CoCl2; series mostly up to 38.3 µM; note: nearly all actives have a fitted effect of over 60% in size; note: potency is the fitted concentration of half-maximal effect
Method in brief: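 Beta-lactamase reporter under HRE control in ME-180 cells; CoCl2 stimulus (60 uM solution as added), compounds 11-pt qHTS, 17 h 37C. CCF4 dye 2 h RT, 460/530 nm emission. CellTiter-Glo viability in same wells.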

[9] = qHTS for Hypoxia signaling pathway (HIF-1) agonists against the NCATS CANVASS Library (AID 1347375); details: HRE-bla ME-180 cells, HIF-1 beta-lactamase reporter, 17 h; series mostly up to 38.3 µM
Method in brief: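 Read-out: beta-lactamase FRET (CCF4-AM, ex 405, em 460 and 530 nm) after 2 h at room temperature. ME-180 cells stably carrying HRE-bla were treated 17 h at 37C with compounds in an 11-point concentration series.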

[10] = qHTS for H2AX Agonists against the NCATS CANVASS Library (AID 1347378); details: CHO-K1 H2AX phosphorylation, HTRF TR-FRET, 3 h; series mostly up to 76.9 µM;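 note: phospho-H2AX S139 level in CHO-K1 lysates by TR-FRET emission ratio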
Method in brief: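 Signal is the 665/620 nm emission ratio from europium cryptate and d2 antibody pair, rising with S139-phosphorylated H2AX. CHO-K1 cells saw test agents for 3 hr at 37C; detection ran 24 hr at room temperature.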

[11] = qHTS for activators of Nrf2/ARE signaling pathway screened against the NCATS CANVASS Library (AID 1347391); details: ARE-bla HepG2, beta-lactamase reporter, 16 h; series mostly up to 46.1 µM; note: nearly all actives have a fitted effect of over 60% in size; note: potency is the fitted concentration of half-maximal effect
Method in brief: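 HepG2 ARE-bla; cpd 11-pt qHTS, 16 h 37C/5% CO2; CCF4 substrate 2 h RT; read ex 405 / em 460 + 530 nm. Viability by CellTiter-Glo luminescence, 30 min RT.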

[12] = qHTS for inhibitors of ER calcium dysfunction: SERCaMP assay screened against the NCATS CANVASS Library (AID 1347393); details: SH-SY5Y GLuc-SERCaMP secretion, thapsigargin, luminescence; series mostly up to 76.6 µM; note: nearly all actives have a fitted effect of over 40% in size; note: potency is the fitted concentration of half-maximal effect
Method in brief: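 SH-SY5Y GLuc-SERCaMP, 1000 cells/well, 4 h attach; cpd 16 h, 37C/5% CO2; thapsigargin (added as 6x 600 nM) 4 h; coelenterazine; luminescence. Reduced reporter release = ER Ca stabilization.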

[13] = qHTS for inhibitors of Wild type Zika virus screened against the NCATS CANVASS Library (AID 1347396); details: Vero cells, Zika virus CPE, CellTiter-Glo, 72 h; series mostly up to 45.9 µM;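 note: ATP luminescence of surviving cells so rescue from viral cell killing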
Method in brief: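 Vero 766 cells, 1000/well, o/n attach; cpds pin-transferred (11-pt qHTS); WT Zika added; 72 h, 37C, 5% CO2; CellTiter Glo lumi. Uninfected + vehicle = 100% inhibition.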

[14] = Redox Reaction Profiling qHTS: Assay Interference Panel against the NCATS CANVASS Library (AID 1347401); details: resazurin-DTT redox cycling, fluorescence, 15 min; series mostly up to 57.1 µM; note: potency is the fitted concentration of half-maximal effect
Method in brief: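 Fluorescence read-out (525 nm excitation, 598 nm emission) at time zero and after 15 min in the dark tracked resorufin formation. Mix: 5 uM resazurin, 200 uM DTT, HEPES pH 7.3 buffer with NaCl.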

[15] = UWB1.289-WTBRCA1 Cancer Cell Toxicity qHTS against the NCATS CANVASS Library (AID 1347354); details: UWB1.289-WTBRCA1 viability, CellTiter-Glo luminescence, 72 h; series mostly up to 38.3 µM
Method in brief: as §2

[16] = molecular target: Nuclear receptor subfamily 1 group I member 3 (Homo sapiens) (UniProt Q14994); test: qHTS for Constitutive Androstane Receptor (CAR) Antagonist screened against the NCATS CANVASS Library (AID 1347372); details: HepG2-hCAR-CYP2B6 luciferase, CITCO-stimulated antagonist mode; series mostly up to 46.1 µM;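 note: cells stimulated with 50 nM CITCO agonist so inhibition reflects antagonism; luciferase from CYP2B6 promoter reporter driven by hCAR in HepG2 cells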
Method in brief: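 Luminescence readout (ONE-Glo, 30 min RT) of CYP2B6-2.2kb reporter in HepG2-hCAR cells after 24hr, 37C treatment with compound against 50 nM CITCO; CellTiter-Fluor viability read beforehand.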

[17] = qHTS for Activators of p53 Stress Response Pathway screened against the NCATS CANVASS Library (AID 1347388); details: p53RE-bla HCT-116, beta-lactamase reporter, 16 h; series mostly up to 46.1 µM; note: potency is the fitted concentration of half-maximal effect
Method in brief: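 p53RE-bla HCT-116 cells (4000/well) were pre-incubated for 5 h, then treated with compound (11 points) for 16 h at 37C. After 2 h with CCF4, the 460/530 nm ratio gave reporter activation; CellTiter-Glo measured viability.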

[18] = qHTS assay for small molecule disruptors of mitochondrial membrane potential screened against the NCATS CANVASS Library (AID 1347389); details: HepG2 mitochondrial membrane potential, m-MPI red/green ratio, 1.5 h; series mostly up to 46.1 µM; note: nearly all actives have a fitted effect of over 60% in size; note: potency is the fitted concentration of half-maximal effect
Method in brief: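 Red/green fluorescence ratio read-out: J-aggregates ex 540/em 590 nm, monomers ex 490/em 535 nm. HepG2, 1 hr compound treatment, then 30 min Mito-MPS dye at 37C. 11-pt qHTS concentration series.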

[19] = COV-362 Cancer Cell Toxicity qHTS against the NCATS CANVASS Library (AID 1347352); details: COV-362 viability, CellTiter-Glo luminescence, 72 h; series mostly up to 38.3 µM
Method in brief: as §2

[20] = Secretion counterscreen for inhibitors of the SERCaMP assay screened against the NCATS CANVASS Library (AID 1347390); details: SH-SY5Y constitutive GLuc secretion, luminescence, 20 h; series mostly up to 76.6 µM;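 note: light from luciferase secreted into medium read as a measure of general secretion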
Method in brief: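 Natural products are titrated in an 11-point series up to 77 uM onto SH-SY5Y-GLuc STOP cells for 20 h. Secreted reporter activity is measured as coelenterazine-driven luminescence, with Brefeldin A on each plate.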

Measured: Potency

Sequence of Nuclear receptor subfamily 1 group I member 3 (Homo sapiens) (Q14994 whole entry, looked up): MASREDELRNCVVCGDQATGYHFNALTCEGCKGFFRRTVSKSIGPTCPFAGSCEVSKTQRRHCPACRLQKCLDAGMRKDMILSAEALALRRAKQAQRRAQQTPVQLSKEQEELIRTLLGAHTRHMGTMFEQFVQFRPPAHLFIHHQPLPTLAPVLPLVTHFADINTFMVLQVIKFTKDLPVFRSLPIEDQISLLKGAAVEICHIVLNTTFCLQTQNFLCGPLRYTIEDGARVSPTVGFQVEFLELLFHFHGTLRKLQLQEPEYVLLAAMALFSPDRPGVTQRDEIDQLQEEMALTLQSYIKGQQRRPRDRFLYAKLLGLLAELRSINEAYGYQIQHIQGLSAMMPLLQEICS

C/C1=C/[C@@H](C)[C@H](O)C/C=C/CC/C=C/C(=O)O[C@@H]1[C@H](C)C(=O)/C=C/CC1CC(=O)NC(=O)C1
inactive: [5] | [9] | [10] | [13]
active: [1] 21.1 µM | [2] 21.1 µM | [3] 3.72 µM | [4] 7.43 µM | [6] 9.35 µM | [7] 14.8 µM | [8] 7.47 µM | [11] 2.34 µM | [12] 4.31 µM | [14] 24.1 µM

CN1CCc2cc3c(c4c2[C@H]1[C@@H](O)c1ccccc1-4)OCO3
inactive: [1] | [2] | [15] | [16] | [9] | [10] | [13]
active: [4] 23.5 µM | [6] 18.7 µM | [8] 11.8 µM | [17] 26.3 µM | [18] 11.7 µM | [11] 20.9 µM | [12] 34.3 µM | [14] 7.64 µM

C=C[C@@]1(C)CC[C@@H]([C@H](C)C(=O)/C=C/C(C)C)O1
not listed: [7] | [12]
inactive: all other assays above

O=Cc1ccc2n1C[C@@]1(C[C@H](O)[C@H](O)CO1)OC2
not listed: [12] | [15] | [19]
inactive: all other assays above

Oc1ccc([C@H]2Oc3ccc(/C=C/c4cc(O)cc(O)c4)cc3C2c2cc(O)cc(O)c2)cc1 (stereo not given in full)
not listed: [1] | [8] | [12] | [17]
inactive: all other assays above

C=C(C)[C@@H]1CC[C@]2(C)CC[C@]3(C)[C@H](CC[C@@H]4[C@@]5(C)CC[C@H](O)C(C)(C)[C@@H]5CC[C@]43C)[C@@H]12
inactive: all assays above
